# Results filed as inconclusive are left out. Entries that show only a call come without a potency. Calls of active or inactive are those of the source. Unless noted, calls come from the whole dose curve; as a rule, active = well fitted curve in the direction sought with a large enough effect in the repeat runs; inconclusive = weak or mixed curves; inactive = no such curve, though single readings can be large; an effect the other way counts as inactive or inconclusive.
# Tests used:
# [1] = qHTS assay to identify small molecule antagonists of the estrogen related receptor (ERR) signaling pathway - cell viability counter screen (AID 1224818); settings: ERR reporter cell line viability counter screen; series mostly up to 46.1 µM;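 note: viability measured after 17.5 h of compound exposure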
# Summary of the method: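 Here, ERR cells are plated at 2,000 cells per well, allowed 6 h to attach, and treated with compounds in DMSO for 17.5 h at 37 C. CellTiter-Fluor is then added and fluorescence read after 30 min.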
# [2] = qHTS assay to identify small molecule antagonists of the estrogen related receptor (ERR) signaling pathway (AID 1224819;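 note: luminescence from an ERR-driven luciferase reporter measured with One-Glo reagent; nearly all actives have a fitted effect of over 50% in size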); settings: ERR reporter cell line, luciferase inhibition; series mostly up to 46.1 µM
# Summary of the method: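 LOPAC library screened for antagonism as reduced One-Glo luminescence in ERR reporter cells (2,000/well). Compounds were added after 6 h pre-incubation and left 18 h at 37C; reading followed a 30 min room-temperature reagent step.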
# [3] = qHTS assay to identify small molecule agonists of the estrogen related receptor (ERR) signaling pathway (AID 1224820); settings: ERR reporter cell line, luciferase agonist mode; series mostly up to 46.1 µM; note: potency is the fitted concentration of half-maximal effect
# Summary of the method: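 ERR reporter cell line (from NTP), 2,000 cells/well, incubated 6 h before compound addition, then 18 h at 37 C. Luminescence measured 30 min after One-Glo reagent at room temperature.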
# [4] = tested on: estrogen-related receptor alpha (ERRalpha) with PGC-1alpha coactivator, human; assay: qHTS assay to identify small molecule antagonists of the estrogen related receptor signaling pathway with the pleiotropic PPARgamma coactivator (PGC) (AID 1224821; calls by dose curve; note: nearly all actives have a fitted effect of over 50% in size; note: potency is the fitted concentration of half-maximal effect); settings: ERR/PGC reporter cell line, luciferase, antagonist mode; series mostly up to 46.1 µM
# Summary of the method: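 PGC/ERR reporter cell line, plated 6 h before compound addition, then exposed 18 h at 37 °C. Luciferase activity read by luminescence 30 min after One-Glo addition; decrease indicates antagonism.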
# [5] = qHTS assay to identify small molecule antagonists of the estrogen related receptor signaling pathway with the pleiotropic PPARgamma coactivator (PGC) cell viability counter screen (AID 1224822;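 note: viability read after 17.5 h compound exposure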); settings: ERR/PGC reporter cell line viability counter screen; series mostly up to 46.1 µM
# Summary of the method: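 qHTS format, DMSO compound stocks pin-transferred onto PGC/ERR cells 6 h after plating; 17.5 h exposure at 37 C, then CellTiter-Fluor fluorescence.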
# [6] = qHTS assay to identify small molecule agonists of the estrogen related receptor signaling pathway with the pleiotropic PPARgamma coactivator (PGC) (AID 1224823); settings: ERR/PGC reporter cell line, luciferase agonist mode; series mostly up to 46.1 µM
# Summary of the method: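 PGC/ERR reporter cells seeded 6 h, then exposed to compounds (23 nL in DMSO) for 18 h at 37 C. One-Glo luciferase luminescence read after 30 min at room temperature.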
Structure (SMILES),Potency [1],Potency [2],Potency [3],Potency [4],Potency [5],Potency [6]
NC(C(=O)O)c1cc(=O)[nH]o1 (configuration not stated),inactive,inactive,inactive,inactive,inactive,inactive
CCCN1CCC[C@@H](c2cccc(O)c2)C1,inactive,inactive,inactive,inactive,,
NCC(O)c1cc(O)c(O)cc1F (configuration not stated),inactive,inactive,inactive,inactive,inactive,inactive
CCN(CC)c1ncnc2c1ncn2[C@@H]1O[C@H](COP(=O)(O)OP(=O)(O)C(Br)(Br)P(=O)(O)O)[C@@H](O)[C@H]1O,inactive,inactive,inactive,inactive,inactive,
C[C@H](Cc1ccc2c(c1)OC(C(=O)O)(C(=O)O)O2)NC[C@H](O)c1cccc(Cl)c1,inactive,inactive,inactive,inactive,inactive,inactive
C[C@H](N)Cc1cccc(C(F)(F)F)c1,inactive,inactive,inactive,inactive,inactive,inactive
CC(C)NP(=O)(NC(C)C)OP(=O)(NC(C)C)NC(C)C,inactive,inactive,inactive,inactive,inactive,inactive
NCc1cc(=O)[nH]o1,inactive,inactive,inactive,inactive,inactive,inactive
C#CCOC(=O)C1=CCCN(C)C1,inactive,inactive,22 µM (active),inactive,inactive,
COc1ccc2[nH]c3c(c2c1)CCNC3,inactive,inactive,inactive,inactive,inactive,inactive
NC(=NCCC[C@H](N)C(=O)O)N[N+](=O)[O-],inactive,inactive,inactive,inactive,inactive,inactive
NC(CCP(=O)(O)O)C(=O)O (configuration not stated),inactive,inactive,inactive,inactive,inactive,
CC12NC(Cc3ccccc31)c1ccccc12 (configuration not stated),inactive,inactive,inactive,inactive,inactive,
Clc1cc(I)cc(Cl)c1NC1=NCCN1,inactive,inactive,inactive,inactive,inactive,
CC(C)(C)OC(=O)NC1[C@H]2CNC[C@@H]12 (some centres not stated),inactive,inactive,inactive,15.5 µM (active),,inactive

# — PubChem BioAssay (Tox21)
